KB-3-1 tox = kills parental KB-3-1 adenocarcinoma cells | KB-3-1 viability, CellTiter-Glo ATP luminescence, 72 h | Potency, µM (series often up to 46.1 µM), usual class: cytotoxic | 400,000 compounds, 1.4% hits; further: nearly all actives have a fitted effect of over 60% in size
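Using CellTiter-Glo luminescence, growth of non-resistant KB-3-1 adenocarcinoma cells is assessed 72 h after pin-tool compound addition at 37 °C. Normalized responses across the concentration series yield fitted curves.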
HT1080NT lethal = kills 2HG-producing HT-1080-NT fibrosarcoma cells; HT-1080-NT fibrosarcoma viability, CellTiter-Glo ATP luminescence, 48 h; Potency, µM (highest dose often 46.1 µM), inactives show top-dose activity, negative = less viability, most hits filed as cytotoxic; 360,000 compounds, 1.6% hits;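 further: NT is the 2HG producing partner of a matched IDH1 knockdown line; 0% = DMSO-treated cells and -100% = media-only wells without cells; nearly all actives have a fitted effect of over 55% in size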
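Viability by CellTiter-Glo luminescence after 48 h compound exposure at 37C of HT-1080-NT cells (750/well, RPMI, 5% FBS). % activity scaled between DMSO wells and medium-only wells, then curve-fitted and categorized by curve class.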
TDP1 cell CPT = growth inhibition of DT40 Tdp1-/-;hTDP1 cells with camptothecin (screen for TDP1 inhibitors); 420,000 compounds, 12% hits; Potency, µM (highest dose often 46.2 µM), for the others: at the top dose activity change, negative = growth inhibition, most hits filed as inhibitors; AID 686979; chicken DT40 Tdp1-/-;hTDP1 cells + 20 nM CPT, ATP luminescence, 48 h; further: nearly all actives have a fitted effect of over 55% in size
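Chicken DT40 Tdp1-/- cells stably complemented with human TDP1 were seeded at 400 cells/well in medium containing 20 nM camptothecin, exposed to pin-transferred compounds, and grown at 37 °C for at least 48 hr. Viability was read as ATP luminescence.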
KB-V1 cytotox = KB-V1 MDR subline cytotoxicity; KB-V1 MDR cells viability, CellTiter-Glo, 72 h; Potency, µM (doses to about 46.1 µM), usual class: cytotoxic; 400,000 compounds, 3.4% hits; further: nearly all actives have a fitted effect of over 60% in size
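Following 72 h at 37 degrees C with compound, KB-V1 cell viability was read by CellTiter-Glo luminescence, medium being phenol-red-free DMEM plus 10% FBS; concentration-response parameters came from normalized, curve-fitted qHTS data.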
HT1080 IDH1KD tx = toxicity to HT-1080 IDH1 knockdown cells (counter line); HT-1080 IDH1 knockdown viability, ATP luminescence, 48 h; Potency, µM (highest dose often 46.1 µM), for inactives: top-dose activity, negative = toxicity, hits mostly cytotoxic; 360,000 compounds, 2% hits; AID 686971;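 further: 0% = DMSO wells and -100% = cell-free medium wells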
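Assay cells: HT-1080 with IDH1 knockdown, 750 per well, RPMI/5% FBS. Exposure: 48 h at 37 °C following 2 h pre-incubation. Read: CellTiter-Glo luminescence; fitted concentration-response, curve class assigned.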
TDP1 cell noCPT = qHTS for Inhibitors of human tyrosyl-DNA phosphodiesterase 1 (TDP1): qHTS in cells in absence of CPT | DT40 Tdp1-/- hTDP1 cells, no CPT, ATP luminescence, 48 h | 420,000 compounds, 15% hits | Potency, µM (series often up to 46.2 µM), inactives show at the highest dose activity change, negative = growth inhibition, hits mostly inhibitors | AID 686978, 2013; further: nearly all actives have a fitted effect of over 55% in size
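Luminescent ATP content (CellTiter-Glo) served as the growth readout. Knockout chicken DT40 cells expressing human TDP1 were exposed to compounds without camptothecin for a minimum 48 hr at 37 °C.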
Starred values were filed as active, the others as inactive; i = inactive; ? = inconclusive; · = no result shown; [ ] = dose if it differs, or a comment. Hits are enriched below; roughly 19% of the tested compounds scored in any of these assays. The call rests on the fitted dose curve; in most records, active means well fitted curve in the direction sought with a large enough effect; inconclusive means small, poorly fitted or top-dose-only effect, or another doubt; inactive means no such curve, though single readings can be large; an effect the other way counts as inactive or inconclusive. Unless noted, on the % scale 0 is the no-effect control and ±100 the full control effect; potency means the concentration at half of the fitted maximal effect.

SMILES	KB-3-1 tox	HT1080NT lethal	TDP1 cell CPT	KB-V1 cytotox	HT1080 IDH1KD tx	TDP1 cell noCPT
O=C(NC(NC(=S)Nc1ccccc1Cl)C(Cl)(Cl)Cl)c1cccc(Cl)c1 (stereo not drawn)	?	?	4.6µM*	21µM*	?	8.2µM*
COc1ccc(S(=O)(=O)c2c(Nc3ccc(F)cc3)sc(C(=O)c3ccc(C)cc3C)c2N)cc1	?	·	?	i	·	?
O=C(Nc1ccc(-c2noc(CCc3ccccc3)n2)cc1)c1ccco1	i	?	18µM*	?	?	?
CCN(Cc1ccccc1)C(=O)COC(=O)[C@@H]1CCCN1C(=O)c1cccs1	i	-9%	-23%	i	8%	-21%
CCCCCc1c(C)nc(Nc2ccccc2)[nH]c1=O	?	-26%	21µM*	i	-21%	18µM*
COc1cc(CNCc2ccccn2)ccc1OCc1ccc(Cl)c(Cl)c1	i	?	?	i	?	?
COc1ccc(-c2nc3ccccn3c2CN2CCN(c3ccccc3F)CC2)cc1	i	?	?	?	?	23µM*
O=C(O)CC(NC(=O)c1cccc([N+](=O)[O-])c1)c1ccc2c(c1)OCO2 (stereo not drawn)	i	9%	1%	i	9%	-9%
CCOC(=O)N(C)c1c(CC)nc2c(OCc3ccc(Cl)cc3)cccn12	i	?	21µM*	i	?	15µM*
C/C(=N/NC(=O)c1ccccn1)c1ccc(O)cc1	i	0%	-2%	i	-5%	-9%
CN1C(=O)C(O)(CC(=O)c2cccc(-n3cccc3)c2)c2ccccc21 (stereo not drawn)	i	4%	21µM*	i	0%	?
CC1(C)Cc2ccccc2-c2nnc(-c3ccccn3)n21	i	?	-1%	i	6%	-11%
COCCCN1C(=O)C(=O)/C(=C(/O)c2ccc(S(=O)(=O)N3CCOCC3)cc2)C1c1ccc(C(C)C)cc1 (stereo not drawn)	i	23%	3%	i	20%	-8%
CCS(=O)(=O)CCSC(=N)N	i	?	?	i	?	?
COc1ccc(Br)cc1C(=O)Nc1ccc(C(=O)NCC(C)C)cc1	i	-5%	-13%	i	-3%	?
CN(c1ccccc1)S(=O)(=O)c1ccc(Cl)c(C(=O)NC2=NCCS2)c1	?	-3%	?	i	0%	?
O=C(O)c1ccccc1C(=O)Nc1nc(-c2ccc3ccccc3c2)cs1	i	-4%	3%	?	-2%	-3%
C=C1CCC(C2CC(=O)OC2=O)C(=O)CCC2C1CC2(C)C (stereo not drawn)	·	·	9%	·	·	-4%
CCC(=O)N(C)C[C@H]1Oc2cc(-c3cccnc3)ccc2S(=O)(=O)N([C@H](C)CO)C[C@H]1C	i	-2%	-8%	i	10%	-19%
COCCNC(=S)N/N=C(\C)c1ccc(O)cc1	i	-2%	?	i	-12%	?
O=c1[nH]c(/C=C/c2ccccc2OC(F)F)nc2c1cnn2-c1ccccc1	i	18µM*	-19%	i	?	?
CCC(C(=O)Nc1ccccc1OC)n1c(C(=O)OC)cc2ccsc21 (stereo not drawn)	i	·	21µM*	i	·	?
CC(C)(C)C(=O)Nc1ccc2nc(SCC(=O)N3CCCC3)sc2c1	·	·	-85%	·	·	21µM*
Oc1c(Br)cc(Br)cc1/C=N/NC(=S)N[C@H]1CC2C=CC1C2 (stereo partly drawn)	?	?	?	?	21µM*	?
CCn1cc(C(=O)OCC(=O)Nc2cccc(Cl)c2C)c(=O)c2ccc(C)nc21	i	·	-5%	i	·	-11%
SMILES	KB-3-1 tox	HT1080NT lethal	TDP1 cell CPT	KB-V1 cytotox	HT1080 IDH1KD tx	TDP1 cell noCPT
O=C(CSc1cccc2cccnc12)N1CCCC1	7.3µM*	7.3µM*	4.1µM*	i	1%	5.2µM*
O=S(=O)(c1ccccc1)c1nnn2c1nc(NC1CCCCCC1)c1sccc12	i	·	-24%	i	·	-17%
COc1cc(C2C3C(=O)N(c4ccccc4)C(=O)C3ON2c2ccccc2)cc(OC)c1OC (stereo not drawn)	i	19%	6%	?	14%	-3%
O=C(Nc1cc(Cl)cc(Cl)c1)c1ccc(F)c(S(=O)(=O)N2CCCC2)c1	·	·	16µM*	·	·	21µM*
CC(NC(=O)CCl)c1ccccc1Br (stereo not drawn)	?	-16%	?	?	?	15µM*
CCCCCn1c(=O)[nH]c2cc(C(=O)Nc3cc(OC)cc(OC)c3)ccc2c1=O	i	·	13µM*	i	·	23µM*
COC(=O)C(C)Sc1ccc2nnc(-c3ccccc3)n2n1 (stereo not drawn)	i	0%	?	i	4%	-28%
O=C(NCCS(=O)(=O)N1CCN(c2ccc(F)cc2)CC1)c1cccc(C(F)(F)F)c1	·	·	?	·	·	18µM*
CC1=C(CO)C(=O)OC([C@@H](C)C2CC[C@H]3C4C[C@H]5O[C@]56[C@@H](O)C=CC(=O)[C@]6(C)C4CC[C@]23C)C1 (stereo partly drawn)	?	21µM*	1.5µM*	13µM*	18µM*	1.3µM*
Cc1nc2ccccn2c1C(=O)/C=C/c1ccc(F)cc1	16µM*	-25%	?	16µM*	-1%	21µM*
FC(F)(F)c1cc(-c2ccco2)nc2ncnn12	i	19%	-6%	?	17%	-14%
CCCCOc1ccc(OC(=O)Nc2cc(Cl)ccc2OC)cc1	i	-17%	18µM*	i	-17%	15µM*
COc1ccc(CNC(=O)CCCn2nc([N+](=O)[O-])cc2C)cc1	i	-1%	-7%	i	-9%	-13%
CC1CCN(C2=NC(=O)/C(=C/c3cn(-c4ccccc4)nc3-c3cccc(S(=O)(=O)N(C)C)c3)S2)CC1	i	-2%	7.3µM*	i	0%	6.5µM*
